Experiment [1] is described as follows: optical density shifts of acrAB sulA E. coli – strain DRC41, OD650, 48 h, E. coli filamentation inducer project, primary screen (AID 1152).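 Note: E. coli MC1000 strain DRC41 lacking acrAB efflux pump and sulA.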 The settings on record: higher = more signal, called active from +8 up or from −8 down.
The nature of experiment [2]: probe aLefty1 binding on compound microarray – biochemical, small-molecule microarray, 635/667 nm fluorescence, primary screen (AID 1153).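 Note: score merges spot fluorescence with signal-to-noise ratio from the scanned slide images.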 The settings on record: higher = more signal.
The nature of experiment [3]: plasmodial surface anion channel blockers, osmotic lysis – cell-based, P. falciparum Indochina, OD700, 1 h, primary screen (AID 1154). The conditions noted are these: P. falciparum Indochina infected RBC osmotic lysis, higher = more signal, called active from +8 up or from −8 down.
Experiment [4] can be described thus: plasmodial surface anion channel blockers, osmotic lysis – cell-based, P. falciparum Indochina, OD700, 2 h, primary screen (AID 1155).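 Note: lysis reports solute entry through the parasite surface anion channel PSAC.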 The settings on record: P. falciparum Indochina infected erythrocytes, higher = more signal, called active from +8 up or from −8 down.
Experiment [5] can be described thus: changes in parasitized red cell lysis, either direction – P. falciparum Indochina, OD700, 3 h, PSAC antagonist project, primary screen (AID 1156). The conditions noted are these: P. falciparum-infected erythrocytes, osmotic lysis, higher = more signal, called active from +8 up or from −8 down.
Experiment [6] in a line: plasmodial surface anion channel blockers, osmotic lysis – cell-based, P. falciparum Indochina, OD700, 18 h, primary screen (AID 1157). The conditions noted are these: P. falciparum Indochina infected erythrocytes, osmotic lysis OD700, 18 h; higher = more signal, called active from +8 up or from −8 down.
The nature of experiment [7]: S6 kinase pathway phospho-S6 level changes – cell-based, A549, cytoblot, luminescence, serum-stimulated, primary screen (AID 1158).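 Note: serum-stimulated A549 lung adenocarcinoma cells; signal is phosphorylated S6 detected by cytoblot immunostaining with HRP secondary.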 The conditions noted are these: 5 h, higher = more signal.
The target of experiment [8] is NADPH oxidase 2 (Homo sapiens) (UniProt P04839). As to the kind of experiment: compounds shifting NOX2 Amplex Red fluorescence – cell-based, HEK293-NOX2, PMA-stimulated, NOX inhibitor project, primary screen (AID 1159). Note: test concentration not given here. The settings on record: 45 min, higher = more signal, called active from +8 up or from −8 down.
Experiment [9] has as its target NADPH oxidase 4 (Homo sapiens) (UniProt Q9NPH5). Nature of the experiment: compounds shifting NOX4 Amplex Red fluorescence – cell-based, HEK293-NOX4, tetracycline-induced, NOX inhibitor project, primary screen (AID 1160). The settings on record: HEK293-NOX4, Amplex Red H2O2 fluorescence, 45 min; higher = more signal, called active from +8 up or from −8 down.
Experiment [10] concerns the target NADPH oxidase 5 (Homo sapiens) (UniProt Q96PH1). As to the kind of experiment: compounds shifting NOX5 Amplex Red fluorescence – cell-based, HEK293-NOX5, NOX inhibitor project, primary screen (AID 1161). The conditions noted are these: HEK293-NOX5, ionomycin, 45 min, higher = more signal.
Experiment [11] in a line: compound effects on lung adenocarcinoma cell viability – A549, calcein-AM fluorescence, 48 h, basal, profiling panel (AID 1162). Note: test concentration not given here. The conditions noted are these: higher = more signal.
Experiment [12] is described as follows: compound effects on differentiated 3T3-L1 adipocyte viability – cell-based, 3T3-L1 adipocytes, calcein-AM fluorescence, 48 h, basal, profiling panel (AID 1163). Note: test concentration not given here. The settings on record: 3T3-L1 adipocytes viability, higher = more signal.
The nature of experiment [13]: compound effects on hepatocellular carcinoma cell viability – HepG2, calcein-AM fluorescence, 48 h, basal, profiling panel (AID 1164). Note: test concentration not given here. The settings on record: higher = more signal.
Experiment [14] can be described thus: compound effects on multiple myeloma cell viability – MM1S, calcein-AM fluorescence, 48 h, basal, profiling panel (AID 1165). Note: test concentration not given here. The conditions noted are these: higher = more signal.
Experiment [15] in a line: calcein-AM signal in unstimulated myeloma cells – cell-based, calcein-AM fluorescence, 48 h, PK04 Diversity Set, profiling panel (AID 1166).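 Note: cells grown under basal conditions without added stimulus; test concentration not given here.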 The settings on record: RPMI8226 myeloma viability, higher = more signal.
The nature of experiment [16]: JC-1 mitochondrial signal, unstimulated HepG2 cells – cell-based, JC-1 fluorescence, 24 h, 100 nL compound, profiling panel (AID 1167). Note: test concentration not given here. The settings on record: HepG2 mitochondrial potential, higher = more signal.
Experiment [17] is described as follows: JC-1 mitochondrial signal, unstimulated adipocytes – cell-based, JC-1 fluorescence, 3T3-L1 adipocytes, 24 h, 100 nL compound, profiling panel (AID 1168). Note: test concentration not given here. The conditions noted are these: JC-1 mitochondrial fluorescence, higher = more signal, called active from +8 up or from −8 down.
Experiment [18] in a line: JC-1 mitochondrial signal, unstimulated myeloma cells – cell-based, JC-1 fluorescence, RPMI8226, 24 h, 100 nL compound, profiling panel (AID 1169). Note: test concentration not given here. The settings on record: JC-1 mitochondrial potential fluorescence, higher = more signal.
Experiment [19] is described as follows: JC-1 mitochondrial signal, unstimulated MM1S myeloma – cell-based, JC-1 fluorescence, 24 h, 100 nL compound, profiling panel (AID 1170). Note: test concentration not given here. The settings on record: MM1S mitochondrial potential, higher = more signal.
Experiment [20] in a line: resazurin metabolic signal in A549 cells – cell-based, resazurin fluorescence, 24 h, PK04 Diversity Set, profiling panel (AID 1171). Note: test concentration not given here. The conditions noted are these: A549 viability, higher = more signal, called active from +8 up or from −8 down. On the technique in general: Alamar Blue is a resazurin reagent that responds to reducing activity.

Activity calls are given as the source filed them.

Sequence of NADPH oxidase 2 (Homo sapiens) (P04839 whole entry, looked up): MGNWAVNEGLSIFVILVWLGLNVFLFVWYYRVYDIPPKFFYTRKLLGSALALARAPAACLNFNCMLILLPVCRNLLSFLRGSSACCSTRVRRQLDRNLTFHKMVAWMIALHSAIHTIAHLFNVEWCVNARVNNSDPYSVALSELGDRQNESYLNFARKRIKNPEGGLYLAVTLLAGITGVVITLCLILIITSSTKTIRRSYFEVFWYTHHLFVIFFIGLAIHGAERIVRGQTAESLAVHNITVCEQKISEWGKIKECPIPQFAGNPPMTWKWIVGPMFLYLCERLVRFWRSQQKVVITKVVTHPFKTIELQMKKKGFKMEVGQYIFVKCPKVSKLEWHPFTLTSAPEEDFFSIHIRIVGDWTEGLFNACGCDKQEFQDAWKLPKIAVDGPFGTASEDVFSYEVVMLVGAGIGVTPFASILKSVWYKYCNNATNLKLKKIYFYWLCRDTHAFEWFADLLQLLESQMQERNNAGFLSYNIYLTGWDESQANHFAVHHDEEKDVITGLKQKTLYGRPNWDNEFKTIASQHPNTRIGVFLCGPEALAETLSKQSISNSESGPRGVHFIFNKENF
Sequence of NADPH oxidase 4 (Homo sapiens) (Q9NPH5 whole entry, looked up): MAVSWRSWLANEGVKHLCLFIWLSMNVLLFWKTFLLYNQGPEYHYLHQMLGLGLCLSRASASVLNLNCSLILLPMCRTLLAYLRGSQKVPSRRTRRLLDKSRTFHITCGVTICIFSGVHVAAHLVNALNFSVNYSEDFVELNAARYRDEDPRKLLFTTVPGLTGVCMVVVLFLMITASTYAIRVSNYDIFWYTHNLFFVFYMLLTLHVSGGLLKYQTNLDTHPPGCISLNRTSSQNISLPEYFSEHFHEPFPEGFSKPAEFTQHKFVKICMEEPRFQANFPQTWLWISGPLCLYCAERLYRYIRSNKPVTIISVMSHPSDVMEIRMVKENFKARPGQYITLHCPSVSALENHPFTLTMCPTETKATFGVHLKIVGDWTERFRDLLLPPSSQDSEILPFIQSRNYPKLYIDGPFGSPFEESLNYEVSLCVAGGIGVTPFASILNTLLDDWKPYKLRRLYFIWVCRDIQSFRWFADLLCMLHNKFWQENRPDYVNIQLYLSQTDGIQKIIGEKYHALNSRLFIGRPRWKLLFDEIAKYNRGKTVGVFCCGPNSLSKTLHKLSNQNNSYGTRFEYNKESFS
Sequence of NADPH oxidase 5 (Homo sapiens) (Q96PH1 whole entry, looked up): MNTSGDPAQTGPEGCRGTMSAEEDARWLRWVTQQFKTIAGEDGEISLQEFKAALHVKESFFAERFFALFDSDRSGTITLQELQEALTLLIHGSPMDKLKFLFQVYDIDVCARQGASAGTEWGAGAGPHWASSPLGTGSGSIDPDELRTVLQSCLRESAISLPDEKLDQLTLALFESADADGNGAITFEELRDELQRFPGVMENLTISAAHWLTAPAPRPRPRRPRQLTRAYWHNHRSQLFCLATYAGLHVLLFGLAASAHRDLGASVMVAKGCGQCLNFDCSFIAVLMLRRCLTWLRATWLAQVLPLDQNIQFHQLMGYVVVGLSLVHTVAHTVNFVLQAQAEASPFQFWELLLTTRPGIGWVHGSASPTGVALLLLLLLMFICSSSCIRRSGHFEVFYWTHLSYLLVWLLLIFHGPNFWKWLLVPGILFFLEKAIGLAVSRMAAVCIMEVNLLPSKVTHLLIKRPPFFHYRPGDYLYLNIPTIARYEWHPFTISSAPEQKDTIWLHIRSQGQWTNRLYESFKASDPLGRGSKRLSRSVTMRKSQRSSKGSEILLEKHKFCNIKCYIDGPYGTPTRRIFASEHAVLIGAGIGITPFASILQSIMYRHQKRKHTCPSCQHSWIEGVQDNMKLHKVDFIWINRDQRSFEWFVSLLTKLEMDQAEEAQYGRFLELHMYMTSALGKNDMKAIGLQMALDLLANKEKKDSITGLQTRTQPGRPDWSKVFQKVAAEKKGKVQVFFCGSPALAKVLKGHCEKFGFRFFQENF

Consider `CC[C@@H]1O[Si](C(C)C)(C(C)C)c2c1cc(-c1cc(C)c(OC)c(C)c1)nc2-c1ccc(Oc2ccccc2)cc1`, for which the z-score is -0.109 (inactive) in [1]; -0.261 (inactive) in experiment [3]; 0.26 (inactive) in experiment [4]; 0.827 (inactive) in experiment [5]; 0.311 (inactive) in experiment [6]; 0.189 in experiment [7]. For the same compound, the z-score is -1.36 (inactive) in experiment [8]; -0.672 (inactive) in experiment [9]; -2.04 in experiment [10]; -0.472 in experiment [11]; -0.25 in experiment [12]; -0.601 in experiment [13]. Further, the z-score in experiment [14] was 0.287; in experiment [15], -0.388; in [16], -0.557; in [17], 0.202 (inactive); in experiment [18] it was 0.756; in experiment [19], 0.207. In experiment [20], the z-score is 1.69 (inactive). The compound further gave a composite z-score in experiment [2] of 0.0101.
As for `O=C1N(CCS(=O)(=O)c2ccccc2)c2ccccc2[C@H]2OC(c3ccc(OCCCO)cc3)=N[C@@]12Cc1ccccc1`, the z-score is -1.05 (inactive) in [1]; 31.2 (active) in experiment [3]; 27.5 (active) in [4]; 3.08 (inactive) in experiment [5]; 6.96 (inactive) in experiment [6]; 0.468 in experiment [7]. The z-score in [8] is -1.85 (inactive); in experiment [9], 1.07 (inactive); in experiment [10], -0.191; in [11] it was -0.386; in [12] it was 0.726; in experiment [13], -0.763. For the same compound, the z-score in [14] was -2.18; in experiment [15], -2.65; in [16] it was -0.654; in experiment [17], 0.777 (inactive); in experiment [18], -1.19; in experiment [19], -2.19. For the same compound, the z-score in experiment [20] was -1.02 (inactive). The composite z-score in experiment [2] is 0.253.
`CCCCN1CC=CC23O[C@@H]4/C=C\CCC(C)OC(=O)C4[C@H]2C(=O)N(CCCO)[C@@H]3C1=O` (stereo not given in full): the z-score in experiment [1] was 0.323 (inactive); in [3], 0.591 (inactive); in experiment [4], -0.0611 (inactive); in [5], -0.23 (inactive); in [6] it was 0.408 (inactive); in experiment [7] it was -0.118. In addition, the z-score is 1.1 (inactive) in [8]; -1.84 (inactive) in experiment [9]; 0.861 in experiment [10]; -0.615 in experiment [11]; 1.57 in [12]; -0.241 in [13]. Besides, the z-score in experiment [14] is 1.04; in experiment [15], -0.386; in experiment [16] it was -0.534; in experiment [17], 0.276 (inactive); in experiment [18], 0.635; in experiment [19], 0.71. In experiment [20], the z-score is -0.523 (inactive). Besides, the composite z-score in experiment [2] stood at 0.0494.
Turning to `[N-]=[N+]=Nc1ccccc1C[C@]1(C(=O)O)COC(c2ccc(OCCCO)cc2)=N1`, the z-score is -0.541 (inactive) in [1]; 23.9 (active) in [3]; 8.27 (active) in experiment [4]; 4.11 (inactive) in experiment [5]; 0.935 (inactive) in experiment [6]; -0.103 in [7]. In addition, the z-score was -2.44 (inactive) in experiment [8]; -0.992 (inactive) in [9]; -2.7 in experiment [10]; -0.118 in experiment [11]; 0.909 in experiment [12]; 0.215 in experiment [13]. For the same compound, the z-score was -0.0932 in [14]; -0.747 in experiment [15]; -0.253 in experiment [16]; -1.19 (inactive) in [17]; -0.329 in experiment [18]; 0.529 in experiment [19]. The z-score in experiment [20] was -0.98 (inactive). In experiment [2], the composite z-score is 0.199.
As to `CCCNC(=O)[C@@H]1c2ccccc2C(=O)N(Cc2ccc(OC(F)(F)F)cc2)[C@H]1c1ccc(CO)cc1`, the z-score is 0.52 (inactive) in [1]; 1.23 (inactive) in experiment [3]; -0.146 (inactive) in [4]; 1.03 (inactive) in [5]; -0.406 (inactive) in [6]; 0.289 in [7]. Besides, the z-score in experiment [8] is -0.62 (inactive); in [9], 0.184 (inactive); in experiment [10], 1.75; in experiment [11], 1.17; in experiment [12], 0.385; in experiment [13] it was 2.08. The z-score in [14] was 0.157; in [15] it was 0.485; in experiment [16] it was 3.22; in [17], 1.22 (inactive); in experiment [18], 0.432; in experiment [19] it was 0.129. Moreover, the z-score in experiment [20] is 0.285 (inactive). Further, the composite z-score in experiment [2] was -0.0099.
